Data published in PubChem BioAssay AID1794844 (National Center for Advancing Translational Sciences (NCATS), 2023).
Screen size: about 2,800 compounds; fewer than 10 were called active. Roughly 7% stayed inconclusive and do not appear here. Calls follow the shape of the dose curve; as a rule, active = well fitted inhibition curve with a large enough effect; inconclusive = small, poorly fitted or top-dose-only effect; inactive = no such curve, though single readings can be large or run the other way. Only a sample is shown.

target: Metallo-beta-lactamase type 2 (Klebsiella pneumoniae) (UniProt C7C422); test: qHTS to identify inhibitors of the New Delhi Metallo-beta-lactamase (NDM): Nitrocefin screen against the machine-based learning selections.; as to activity, negative = inhibition: % of control where 0% means no effect; conditions: NDM-1 enzyme, nitrocefin hydrolysis, absorbance 485 nm; series mostly up to 38.4 µM; activity, negative = inhibition: at the top concentration
Sequence (C7C422 whole entry, looked up): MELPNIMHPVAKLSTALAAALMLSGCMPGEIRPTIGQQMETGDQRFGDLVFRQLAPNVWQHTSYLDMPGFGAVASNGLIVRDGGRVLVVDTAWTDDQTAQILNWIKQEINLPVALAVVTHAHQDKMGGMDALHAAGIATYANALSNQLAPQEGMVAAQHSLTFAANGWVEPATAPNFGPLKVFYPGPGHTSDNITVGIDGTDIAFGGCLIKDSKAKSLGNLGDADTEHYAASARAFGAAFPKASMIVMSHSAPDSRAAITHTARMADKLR
Source text: Assay Submitter (PI): James Inglese Ph.D., Patricia Dranchak Ph.D., Mahesh Aitha Ph.D. Assay Development and Screening Technology Laboratory (ADST) National Center for Advancing Translational Sciences (NCATS), Rockville, MD National Institute of Health (NIH), Bethesda, Maryland The metallo-beta-lactamases (MBL) are a main antibiotic resistance mechanism evolved by bacteria. There is an urgent clinical need for MBL inhibitors to mitigate this growing threat. To support a machine-based learning study, qHTS has been used to experimentally test inhibitors identified by prediction tools.
PROTOCOL TABLE (as described by Inglese et al., 2007) SEQUENCE No. (e.g., 1, 2, 3, etc.); […] (e.g., enzyme, Incubation, Reagent, etc.); VALUE; DESCRIPTION Primary Screen 1; NDM-1; 4 uL of 3 nM enzyme [2 nM final] in 50 mM HEPES (pH 7.0), 1 uM […], 0.01% Tween20; Use BioRaptr to dispense into two sets of Aurora black, clear bottom high base 1536-well plates 2; Compounds; 23 nL; Use Pin Tool (Wako) to transfer DMSO control and library compounds in DMSO 3; Incubate; >30 min 4a; Reagent; 2 uL of 50 uM nitrocefin [16.7 uM final] to one set of assay plates 4b; Reagent; 2 uL of 150 uM meropenem [50 uM final] to second set of assay plates 5a; Incubate; 15 min 5b; Incubate; 30 min 6a; Detector; Absorbance at 485 nm (bandwidth = 5 nm, 25 flashes/well) on Tecan Infinity 6b; Detector; Absorbance at 300 nm (bandwidth = 5 nm, 25 flashes/well) on Tecan Infinity NOTES (numbers refer to sequence above) 1; Column 1 of each plate received assay buffer without enzyme and columns 2-48 received enzyme for a final assay concentration of 2 nM. 2; Control plate contained DMSO in columns 1, 2, 3, and 4. 3; Compound interaction with enzyme. 4; Nitrocefin and meropenem substrates were prepared in the same assay buffer as step 1 for a final assay concentration of 16.7 uM and 50 uM, respectively, and added to all wells across respective sets of assay plates. 5; Default reader settings were applied for absorbance read at 485 nm (nitrocefin) or 300 nm (meropenem), bandwidth = 5 nm, 25 flashes/well. References: Inglese J, Shamu CE, Guy RK. 2007. Reporting data from high-throughput screening of small-molecule libraries. Nat Chem Biol. doi:10.1038/nchembio0807-438 Yasgar A, Shinn P, Jadhav A, Auld D, Michael S, Zheng W, Austin CP, Inglese J, Simeonov A. 2008. Compound Management for Quantitative High-Throughput Screening. J Lab Autom 13:79 - 89. doi:10.1016/j.jala.2007.12.004
Potency is read from the fitted curve at half-maximal effect.

Structure (SMILES) | activity, negative = inhibition | Potency
Cn1cc(C(NC(=O)c2ccc3c(c2)ncn3CCO)C2CC(O)C2)cn1 (stereo not drawn) | -11.3% (inactive) | –
O=C(Nc1cccc(C(F)(F)F)c1)N[C@H]1CO[C@H]2[C@@H]1OC[C@@H]2Nc1nccc(-c2ccc(-c3ccccc3)cc2)n1 | 3.13% (inactive) | –
COCC(=O)N[C@H]1CO[C@H]2[C@@H]1OC[C@@H]2Nc1nccc(-c2cccc(C#N)c2)n1 | 4.59% [at 57.5 µM] (inactive) | –
Cc1ccc(O)c(CN2CC[C@@H](c3ccc(F)cc3)[C@H](O)C2)c1 | -5.08% (inactive) | –
Cc1cccc(N(CC(=O)N[C@H]2CC[C@H]2NC2CCCC2)S(C)(=O)=O)c1 | -5.09% (inactive) | –
CS(=O)(=O)N[C@H]1C[C@H]2C(=O)Nc3ccc(-c4ccc5c(c4)OCO5)cc3C(=O)N2C1 | 8.55% [at 57.5 µM] (inactive) | –
COc1cc(=O)n2c(c1C(=O)NC1CCCCCC1)CCCC2 | 0.186% (inactive) | –
COc1ncccc1C(=O)N1CCc2c(nc(-c3cccnc3)[nH]c2=O)C1 | 3.94% (inactive) | –
O=C(Cc1c[nH]c2ncc(-c3cccc(Cl)c3)cc12)NCc1cccnc1 | 7.39% [at 57.5 µM] (inactive) | –
CCn1cnnc1CC1CCN(C(=O)NC)C1 (stereo not drawn) | 9.39% (inactive) | –
N[C@@H](Cc1cnc[nH]1)C(=O)NCc1cccnc1Oc1ccc(F)cc1F | -1.51% (inactive) | –
Cc1nn2cc(CCNCC3(O)CNCCOC3)nc2s1 (stereo not drawn) | 2.59% (inactive) | –
O=C(O)[C@]12CCCN[C@@H]1CCN(Cc1cnc(-c3ccccn3)nc1)C2 | 3.6% (inactive) | –
CN1C(=O)C(c2ccccc2)CC12CCN(C(=O)c1cccc(F)c1)CC2 (stereo not drawn) | 5.03% (inactive) | –
COc1ccccc1C(O)c1nc(Nc2ccc(Cl)cc2)n[nH]1 (stereo not drawn) | 3.08% [at 57.5 µM] (inactive) | –
C[C@@H](c1ccccc1)N1C(=O)[C@@H]2CN(C(=O)c3ccco3)CCN2C1=O | -7.93% [at 57.5 µM] (inactive) | –
Cn1ccc2c(C(=O)NCCc3cnc[nH]3)nc(-c3cccnc3)cc21 | 0.339% [at 57.5 µM] (inactive) | –
O=C(c1cccnc1)N1CC[C@H](c2nnc(Cc3ccccc3)o2)C1 | -2.68% [at 57.5 µM] (inactive) | –
O=C(Cc1ccccc1C(F)(F)F)N1CCC2(CC1)[C@H](O)C[C@@H]2O | -5.52% (inactive) | –
O=c1[nH]nc(CNCC2(O)CCCNC2)c2ccccc12 (stereo not drawn) | -13.4% (inactive) | –
COCc1cc(C[C@@H]2CC[C@H](O)[C@@H](CNS(=O)(=O)c3ccccc3)O2)no1 | -0.232% [at 57.5 µM] (inactive) | –
CC(C)C[C@@H]1N[C@H](C(=O)NCc2cccs2)Cc2c[nH]c3cccc1c23 | -5.41% [at 57.5 µM] (inactive) | –
COc1ccc(OC)c(CNC(=O)Cc2cccn2-c2ccc(C)cc2)c1 | -4.62% (inactive) | –
COc1ccc(CN2CCOc3ccc(C(=O)NCc4ccc(C)cc4)cc3C2)c(OC)c1 | -0.698% (inactive) | –

Structure (SMILES) | activity, negative = inhibition | Potency
COc1cccc(N2C(=O)N[C@@H]3CCN(S(=O)(=O)c4ccccc4)[C@@H]3C2=O)c1 | 0.447% [at 57.5 µM] (inactive) | –
O=C1CC(C(=O)O)C2(CCN(c3cc(C4CC4)ncn3)CC2)N1 (stereo not drawn) | -1.94% (inactive) | –
NC(=O)C1CCCN(CCNc2cc(-c3ccccc3)nc3ccnn23)C1 (stereo not drawn) | 2.07% (inactive) | –
CSc1ncccc1C(=O)NC1CCCN(CCCc2ccccc2)C1 (stereo not drawn) | 9.24% (inactive) | –
CCN(CC)C(=O)C[C@@H]1c2nc(NC(=O)N3CCOCC3)sc2C[C@@H]2[C@](C)(CO)[C@H](O)CC[C@]21C | 7.87% (inactive) | –
O=S(=O)(c1ccc(F)cc1)N1CCCC(Cc2noc(-c3cnccn3)n2)C1 (stereo not drawn) | -2.02% (inactive) | –
Cc1cccc(Cl)c1NC(=O)N1CCC2(CC1)C(C(=O)O)CC(=O)N2C (stereo not drawn) | 6.76% (inactive) | –
Fc1ccc2nc([C@H]3CCN(C4CCC4)C3)[nH]c2c1 | 14% [at 76.7 µM] (inactive) | –
CNC(=O)[C@H]1C[C@H](Oc2cccnc2)CN1S(=O)(=O)c1ccc(OC)cc1 | 1.27% (inactive) | –
CC(C)NC(=O)N1CCN(C(=O)N2CCOCC2)[C@@H](C(=O)N[C@H](Cc2c[nH]c3ccccc23)C(N)=O)C1 | -10.8% (inactive) | –
O=c1ncn(Cc2ccccc2)c2ccc(-c3ccc(O)c(F)c3)nc12 | 4.77% [at 57.5 µM] (inactive) | –
Cc1noc2c(-c3cccc(O)c3)cc(-c3cccs3)nc12 | 1.99% [at 57.5 µM] (inactive) | –
Cc1ccccc1C1CCCN1Cc1ncccc1C(=O)O (stereo not drawn) | – | 13.4 µM (active)
Cc1noc2c(N3CCOCC3)cc(-c3cccnc3)nc12 | 5.33% [at 57.5 µM] (inactive) | –
COC(=O)c1ccc2nc(C[C@@H]3C[C@@H](C(C)C)[C@H](CN(C)C)C=C3C)[nH]c2c1 | -8.3% [at 57.5 µM] (inactive) | –
O=C(Cc1ccccc1)Nc1ccnn1C1CCN(Cc2ccc3cccc(F)c3n2)CC1 | -1.06% (inactive) | –
C[S+](=O)([O-])Nc1cccc(-c2cc(-c3cccnc3)c3cncn3c2)c1 | -17.6% [at 57.5 µM] (inactive) | –
CC(C)(C)c1nnc([C@H]2CCN(Cc3ccco3)C2)o1 | 2.73% [at 76.7 µM] (inactive) | –
COCCO[C@H]1C(=O)N(C2CCN(C(=O)c3cnccn3)CC2)[C@H]1c1ccncc1 | 5.4% (inactive) | –
COc1ccc(C(=O)N2CC[C@@H](CC(=O)O)[C@@H](CCN3CCN(c4ccccn4)CC3)C2)cc1 | -10.6% (inactive) | –
O=C(N[C@H]1[C@H](O)[C@H](O)C[C@@H]1c1cccnc1)c1ccccn1 | -2.52% [at 57.5 µM] (inactive) | –
Nc1n[nH]c(CNc2cc(-c3ccc(F)cc3)nc3ccnn23)n1 | 8.01% (inactive) | –
COc1cccc(NC(=O)N[C@H](C)c2onc(-c3ccc(F)cc3)c2C(=O)O)c1 | -18.1% [at 57.5 µM] (inactive) | –
COC(=O)[C@@H](C)NC(=O)[C@H]1CN(C(=O)c2cccnc2)CCN1S(C)(=O)=O | 0.882% [at 57.5 µM] (inactive) | –
